# Bioassay records: PubChem BioAssay, National Center for Advancing Translational Sciences (NCATS)
# Sfp PPTase inh – qHTS Assay for Inhibitors of Bacillus subtilis Sfp phosphopantetheinyl transferase (PPTase) | 4'-phosphopantetheinyl transferase ffp (Bacillus subtilis), Q9F4F7 | Biochemical Sfp PPTase activity, qHTS | Potency, µM, inactives show largest response in the series, negative = inhibition, actives largely listed as inhibitors | 310,000 compounds, 3.5% hits | AID 1490, 2009;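 also: the enzyme is Sfp with the accession as filed and its product quenches rhodamine fluorescence; 0% = enzyme reaction without inhibitor and -100% = no enzyme wells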
#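 With Hepes-Na pH 7.6 buffer containing 10 mM MgCl2, Sfp (15 nM) modified BHQ-2-YbbR (12.5 uM) using rhodamine-CoA (5 uM). Two reads 30 minutes apart at 525/598 nm yielded each well's rate.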
# G9a block – qHTS Assay for Inhibitors of Histone Lysine Methyltransferase G9a; Histone-lysine N-methyltransferase EHMT2 (Homo sapiens), Q96KQ7; G9a H3K9 monomethylation, AlphaScreen, 2 h; Potency, µM (highest dose often 102 µM), inactives show at the top dose activity, negative = inhibition, actives largely listed as inhibitors; 350,000 compounds, 8.8% hits; AID 504332, 2011; also: % is scaled to controls: 0 for no effect and ±100 for the full control effect; nearly all actives have a fitted effect of over 75% in size
#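 G9a (20 nM) was preincubated 15 min with compound, then reacted 2 h at room temperature with 500 nM biotin-H3K9 peptide and 20 µM SAM. Monomethyl-H3K9 detected by AlphaScreen using anti-H3K9me1 antibody.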
# JMJD2A Tudor – qHTS Assay for Inhibitors of JMJD2A-Tudor Domain; AID 504339, 2011; Lysine-specific demethylase 4A (Homo sapiens), O75164; 390,000 compounds, 4.4% hits; AlphaScreen JMJD2A-Tudor / H3K4me3 peptide binding; Potency, µM (series often up to 114 µM), for the others: at the top dose activity change, negative = inhibition, actives largely listed as inhibitors; also: % is scaled to controls: 0 for no effect and ±100 for the full control effect; nearly all actives have a fitted effect of over 50% in size
# HP1b chromo inh – HTS for Inhibitors of HP1-beta Chromodomain Interactions with Methylated Histone Tails; Chromobox protein homolog 1 (Homo sapiens), P83916; 390,000 compounds, 0.56% hits; AlphaScreen HP1-beta / biotin-H3K9me3 peptide binding; Potency, µM (titrated, usually from 114 µM), without a hit: at the top dose activity change, negative = inhibition, most hits filed as inhibitors; also: nearly all actives have a fitted effect of over 70% in size
#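 AlphaScreen: HP1-beta (50 nM) preformed 30 min with biotin-H3(1-18)K9me3 peptide (50 nM) in PBS pH 7.4, 0.01% Tween-20. Compound added for 30 min at RT, then streptavidin donor/nickel chelate acceptor beads (10 ug/mL) for 30 min.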
# BAZ2B block – qHTS Assay for Inhibitors of BAZ2B. Bromodomain adjacent to zinc finger domain protein 2B (Homo sapiens), Q9UIF8. AlphaScreen BAZ2B-H3K14Ac peptide displacement. Potency, µM (highest dose often 114 µM), inactives show top-dose activity change, negative = inhibition, most hits filed as inhibitors. 360,000 compounds, 4.4% hits. AID 504333, 2011; also: % is scaled to controls: 0 for no effect and ±100 for the full control effect; nearly all actives have a fitted effect of over 60% in size
# Target sequence (Q9UIF8 whole entry, looked up, the tested form may be a part): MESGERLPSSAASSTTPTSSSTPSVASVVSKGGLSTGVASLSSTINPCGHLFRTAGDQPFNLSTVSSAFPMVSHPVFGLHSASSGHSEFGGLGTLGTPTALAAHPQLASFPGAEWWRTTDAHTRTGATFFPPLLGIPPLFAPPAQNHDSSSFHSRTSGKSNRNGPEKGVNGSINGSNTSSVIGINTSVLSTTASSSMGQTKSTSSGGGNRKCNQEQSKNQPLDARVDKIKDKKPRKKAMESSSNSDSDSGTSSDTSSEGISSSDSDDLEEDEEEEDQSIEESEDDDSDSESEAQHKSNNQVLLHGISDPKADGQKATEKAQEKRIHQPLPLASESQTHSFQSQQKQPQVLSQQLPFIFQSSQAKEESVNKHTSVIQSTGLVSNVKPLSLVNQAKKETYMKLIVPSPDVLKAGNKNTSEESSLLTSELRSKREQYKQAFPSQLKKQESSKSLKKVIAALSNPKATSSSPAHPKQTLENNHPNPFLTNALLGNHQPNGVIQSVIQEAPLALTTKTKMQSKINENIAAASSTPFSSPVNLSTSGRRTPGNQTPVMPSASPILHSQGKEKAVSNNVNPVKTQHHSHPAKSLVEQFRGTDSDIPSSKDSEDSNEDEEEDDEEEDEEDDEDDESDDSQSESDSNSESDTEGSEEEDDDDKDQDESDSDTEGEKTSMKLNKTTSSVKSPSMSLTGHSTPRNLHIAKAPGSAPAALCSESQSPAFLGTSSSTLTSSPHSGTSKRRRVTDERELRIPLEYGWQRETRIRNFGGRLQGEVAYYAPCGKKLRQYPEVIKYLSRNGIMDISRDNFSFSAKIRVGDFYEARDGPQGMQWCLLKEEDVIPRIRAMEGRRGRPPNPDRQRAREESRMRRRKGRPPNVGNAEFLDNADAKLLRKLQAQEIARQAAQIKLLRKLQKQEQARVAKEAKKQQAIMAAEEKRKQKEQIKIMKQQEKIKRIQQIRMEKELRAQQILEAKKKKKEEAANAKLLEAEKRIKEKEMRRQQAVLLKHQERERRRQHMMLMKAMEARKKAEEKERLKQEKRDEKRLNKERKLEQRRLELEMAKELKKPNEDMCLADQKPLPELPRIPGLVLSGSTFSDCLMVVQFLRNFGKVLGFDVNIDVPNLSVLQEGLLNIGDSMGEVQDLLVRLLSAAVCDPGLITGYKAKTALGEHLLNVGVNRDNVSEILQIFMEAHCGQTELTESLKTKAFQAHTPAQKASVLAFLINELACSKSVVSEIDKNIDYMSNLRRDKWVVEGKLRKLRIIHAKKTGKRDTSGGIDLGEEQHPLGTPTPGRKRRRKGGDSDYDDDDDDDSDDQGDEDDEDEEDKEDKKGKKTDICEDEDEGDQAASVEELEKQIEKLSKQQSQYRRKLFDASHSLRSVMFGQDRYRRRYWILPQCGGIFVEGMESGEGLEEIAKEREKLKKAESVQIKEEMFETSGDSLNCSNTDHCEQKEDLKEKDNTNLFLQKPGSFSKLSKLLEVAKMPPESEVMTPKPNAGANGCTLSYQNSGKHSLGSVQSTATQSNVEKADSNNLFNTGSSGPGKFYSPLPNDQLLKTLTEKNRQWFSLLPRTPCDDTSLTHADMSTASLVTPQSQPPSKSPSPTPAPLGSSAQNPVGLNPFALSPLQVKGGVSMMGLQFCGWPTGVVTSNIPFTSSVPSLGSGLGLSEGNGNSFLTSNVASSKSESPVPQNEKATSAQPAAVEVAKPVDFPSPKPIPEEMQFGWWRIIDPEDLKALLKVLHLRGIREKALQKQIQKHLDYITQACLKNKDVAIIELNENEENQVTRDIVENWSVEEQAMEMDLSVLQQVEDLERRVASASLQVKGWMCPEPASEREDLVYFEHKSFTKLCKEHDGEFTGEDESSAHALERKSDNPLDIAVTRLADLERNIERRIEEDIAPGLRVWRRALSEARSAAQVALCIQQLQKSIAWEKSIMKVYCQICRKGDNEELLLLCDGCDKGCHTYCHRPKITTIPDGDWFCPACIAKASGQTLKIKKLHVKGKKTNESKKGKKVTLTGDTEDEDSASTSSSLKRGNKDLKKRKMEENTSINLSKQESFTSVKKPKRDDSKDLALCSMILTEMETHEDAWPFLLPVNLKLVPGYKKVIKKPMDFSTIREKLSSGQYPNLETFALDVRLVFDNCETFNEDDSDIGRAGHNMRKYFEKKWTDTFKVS
#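 AlphaScreen luminescence quantifies BAZ2B engagement of H3K14Ac peptide; the protein and biotinylated peptide are both at 50 nM final, buffer PBS pH 7.4 with 0.01% Tween-20, all steps at room temperature.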
# PLK1 PBD block – qHTS for Inhibitors of PLK1-PDB (polo-like kinase 1 - polo-box domain): Primary Screen; Serine/threonine-protein kinase PLK1 (Homo sapiens), P53350; Plk1 PBD binding of FITC phosphopeptide, fluorescence polarization; Potency, µM, inactives show max response, negative = inhibition, actives largely listed as inhibitors; 360,000 compounds, 2.8% hits; AID 720504, 2013; also: series mostly up to about 57 µM; % is scaled to controls: 0 for no effect and ±100 for the full control effect; nearly all actives have a fitted effect of over 65% in size
# * marks the source's active call; other numbers are inactive results; ? = inconclusive; . = no result shown; [ ] = another dose, or the depositor's remark. Shown are actives, neighbours in structure and some others; about 12% of the full set was active somewhere. Calls follow the shape of the dose curve; as a rule, active = well fitted curve in the direction sought with a large enough effect; inconclusive = small, poorly fitted or top-dose-only effect, or another doubt; inactive = no such curve, though single readings can be large; an effect the other way counts as inactive or inconclusive. Potency is read from the fitted curve at half-maximal effect.
SMILES,Sfp PPTase inh,G9a block,JMJD2A Tudor,HP1b chromo inh,BAZ2B block,PLK1 PBD block
O=C(CNCCc1ccccc1)N1CCc2ccccc2C1,2%,22µM*,3.2µM*,?,50µM*,-6%
Cc1cccc2c(=O)c(-c3ccc4c(c3)OCO4)c(NC(=O)c3ccco3)oc12,7%,5%[0.0925 µM],?,10%,-15%,24µM*
COc1ccc(OCCCNCCc2ccccc2)cc1,7%,4%[12.7 µM],-10%,27%,-25%,-11%
COc1ccc(C2CC(=O)c3c(C)nc(N4CCN(C=O)CC4)nc3C2)c(OC)c1 (stereo unspecified),.,-19%[59 µM],-21%,22%,-36%,.
CC(=O)c1ccc(OCC(O)CN2CCN(c3ccccn3)CC2)cc1 (stereo unspecified),5%,56µM*,?,89%,-36%,-8%
Cc1ccc(-c2nc3ccccn3c2Nc2ccc3c(c2)OCCO3)o1,.,13µM*,50µM*,?,45µM*,.
O=C(CCc1ccccc1)NNC(=O)Nc1ccccc1,23%,1%,4%,20%,-6%,-1%
CCSc1nnc(NC(=O)CSc2nnc(CNC(=O)c3ccc(OC)cc3)o2)s1,-20%,-17%[59 µM],-1%,31%,7%,-13%
CCCCCCn1c(-c2ccco2)nc2oc3cc(OC)ccc3c(=O)c2c1=O,5%,20µM*,-19%,35%,-26%,-6%
CNS(=O)(=O)c1ccc(Cl)nc1,-9%,-16%,-7%,16%,5%,-7%
COC(=O)c1ccc(NC(=O)CN(CCc2ccccc2)S(=O)(=O)c2ccc(OC)cc2)cc1,.,-4%[59 µM],-17%,25%,-6%,.
CC(C)(C)c1ccc(C(=O)Nc2ccc(Cl)cc2)cc1,-6%,-64%[59 µM],-3%,20%,-6%,-12%
Cc1cc(F)ccc1NC(=O)Cn1c(C)csc1=O,.,?,-11%,51%,9%,-4%
CNC(=S)Nc1ccc(OC)c(OC)c1,8%,?,-3%,24%,-3%,-6%
CC(=O)C(Sc1ccc2nnc(-c3cccnc3)n2n1)C(C)=O,-13%,71µM*,-14%,57%,.,-24%
O=C(CBr)N1CCc2ccccc2C(c2ccccc2)C1 (stereo unspecified),32µM*,32µM*,6%,32%,-30%,-7%
CNC[C@@H]1Oc2ccc(NS(=O)(=O)c3ccc(OC)cc3)cc2CC(=O)N([C@H](C)CO)C[C@@H]1C,.,.,-18%,26%,.,-8%
Cc1ccc(-c2nnc(SCC(=O)CC(=O)Nc3ccccc3)n2C)cc1,28%,-21%[59 µM],-13%[57.1 µM],57%,-4%,-12%
Cc1ccc(Cl)cc1NC(=O)Cn1cc2c(n1)CCCCC2,.,15%[59 µM],-6%,24%,-1%,.
O=C(O)c1ccc(/C=N/Nc2ccc(F)cc2F)cc1,7%,35µM*,-29%,6%,-22%,-18%
S=c1[nH]nc(-c2ccccc2)n1Cc1ccccc1,12%,4%[2.33 µM],11µM*,-3%,-3%,-9%
Cc1ccc(N=Nc2ccc(O)c(P(=O)(c3ccccc3)c3ccccc3)c2)cc1,2%,?,11µM*,-19%,?,?
COc1cccc(NC(=O)CN(C)C(=O)c2cc(-c3ccco3)nc3ccccc23)c1,.,50µM*,18µM*,?,79µM*,-19%
